# A selection: hits, their analogues and other compounds. The true share with any hit is near 2.4%.
# D2 antag – D2 dopamine receptor (human) antagonism; P14416; HEK293 TREx D2 cells, calcium flux, dopamine EC80; inhibition, % at 10 µM; actives 2% (n = 340,000); in the data active = inhibition above about 30%; inactive = below that, where a call was filed; note: 0% is about no effect
# Target sequence (P14416 whole entry, looked up): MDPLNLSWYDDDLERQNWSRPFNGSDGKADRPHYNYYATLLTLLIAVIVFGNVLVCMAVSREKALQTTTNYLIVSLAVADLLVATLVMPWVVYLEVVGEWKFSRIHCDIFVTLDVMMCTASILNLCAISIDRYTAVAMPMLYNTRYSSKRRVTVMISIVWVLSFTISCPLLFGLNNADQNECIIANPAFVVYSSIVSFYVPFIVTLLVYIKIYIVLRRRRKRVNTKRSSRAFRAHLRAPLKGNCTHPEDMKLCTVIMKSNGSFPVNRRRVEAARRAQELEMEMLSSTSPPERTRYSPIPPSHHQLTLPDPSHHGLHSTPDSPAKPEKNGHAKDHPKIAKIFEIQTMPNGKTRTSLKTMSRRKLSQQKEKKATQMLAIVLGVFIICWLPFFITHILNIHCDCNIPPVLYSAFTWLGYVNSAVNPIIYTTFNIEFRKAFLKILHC
#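 Measurement of antagonist activity uses fluorescent calcium dye in inducible HEK293 T-REx D2 cells: 10 s baseline, compound addition with 180 s read, EC80 dopamine addition with a further 180 s read.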
# D2 PAM-1 – D2 dopamine receptor (human) potentiation; P14416; HEK293 T-REx D2, calcium flux, EC20 dopamine potentiation; potentiation, % at 10 µM; actives 0.34% (n = 340,000); AID 485347;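 active = potentiation over 3 SD above the plate norm, cut at about 30% in these data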; note: 0% is about no effect
#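 Using a no-wash calcium dye in inducible, force-coupled HEK293 Trex cells expressing D2, we tracked fluorescence each second for 180 s after compound, then for 180 s after EC20 dopamine to detect augmented signalling.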
# D2 PAM-2 – potentiates the human D2 dopamine receptor allosterically; potentiation, % (concentration not given with the values); P14416; actives 0.23% (n = 360,000); AID 624464; DiscoveRx D2 beta-arrestin cells, luminescence, 90 min; 100% = 57 uM dopamine signal; in the data active = potentiation above about 50%; inconclusive = mostly about 30% to 49%
#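 D2 cells co-treated with compound plus 50 nM dopamine (EC20) for 90 min at 37 deg C to detect potentiation. Beta-arrestin recruitment was read as enzyme-fragment luminescence after 1 h at ambient temperature. Full response was set by 57 uM dopamine.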
# D2 ag-1 – activates the human D2 dopamine receptor; P14416; DiscoveRx PathHunter D2 beta-arrestin, luminescence, 90 min; 100% = 57 uM dopamine signal; activation, % (no concentration beside the values); actives 0.084% (n = 360,000); AID 624465; in the data active = activation above about 40%; inconclusive = between about 15% and that limit
#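 Agonist mode: compounds alone added to overnight-plated D2 PathHunter cells for 90 min at 37 C, with 57 uM final dopamine (EC100) defining full response. Beta-arrestin recruitment detected by chemiluminescent reagent, read after 1 h at ambient temperature.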
# D2 ag-2 – agonists of human D2 dopamine receptor; activation, % at 2 µM; HEK293 T-REx D2 cells, calcium flux agonist mode; AID 485358; actives 0.53% (n = 340,000);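 active = activation over 3 SD above normal in the single-dose calcium agonist read, cut at about 30% in these data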; note: 0% is about no effect
#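 In this primary screen, compounds producing a positive calcium signal within 180 s of addition to tetracycline-induced, force-coupled HEK293 Trex D2 cells are flagged; cells are dye-loaded with a no-wash calcium kit beforehand.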
# * = called active by the depositor; ? = inconclusive; · = no result given.
SMILES,D2 antag,D2 PAM-1,D2 PAM-2,D2 ag-1,D2 ag-2
Cn1c(SCc2ccccc2)nnc1-c1cnccn1,37*,-2,-1,-2,0
C=CCNC(=S)NNC(=O)c1ccc(OCCC)cc1,6,-4,-8,-5,-1
O=C(CCNS(=O)(=O)c1cccc(C(F)(F)F)c1)NC1CC1,13,45*,0,-1,-1
O=C(CCC1CCCCC1)NCCN1C2=NC[C@@H](Cc3ccccc3)N2C[C@H]1Cc1ccc(O)cc1,51*,-24,-31,-4,0
O=C(Nc1cccc(Cl)c1)c1nc[nH]c1C(=O)N1CCc2ccccc2C1,56*,-26,-28,-1,-1
Cn1c(=O)c2c(nc(NCc3ccco3)n2C/C=C/c2ccccc2)n(C)c1=O,-4,10,64*,12,-1
COc1cccc(-c2cc(C(F)(F)F)nc(-n3nc(C)c(Br)c3C)n2)c1,·,-8,·,·,1
CN(C)c1ccc(N/C=C/C(=O)c2ccco2)cc1,-4,0,55*,8,0
CC(C)c1ccc(NC(=O)c2cc(S(=O)(=O)NCc3ccccc3Cl)ccc2F)cc1,·,13,·,·,0
NC(=O)C1CCN(C(=O)COc2ccc3c4c(c(=O)oc3c2)CCCC4)CC1,31*,8,-26,-6,2
CC(C)(C)NC(=O)C(c1ccncc1)N(C(=O)c1csnn1)c1ccccc1 (stereo not given),-14,-1,-10,-3,0
O=C(COC(=O)c1nsc(Cl)c1Cl)NC1CCCCC1,-17,1,-1,1,0
CCN(C(=O)c1cn(CC)c(=O)c2cc(OC)c(OC)cc12)c1ccc(C)c(C)c1,·,1,·,·,-3
Cc1nn2c(=O)cc(CSc3nc4ccccc4[nH]3)nc2s1,39*,15,-4,-1,1
O=C1c2ccccc2-c2onc3ccc(NCc4ccco4)c1c23,18,1,112*,?,30
Cc1c(C(=O)CN2CCSCC2)c2ccccc2n1C,4,-3,-23,-2,-2
CCc1ccc(NC(=O)C2CCN(S(=O)(=O)c3ccc4c(c3)NC(=O)CO4)CC2)cc1,10,4,-17,1,-2
CCC(C(=O)OCC(=O)Nc1c(C)nn(-c2ccccc2)c1C)c1ccccc1 (stereo not given),18,3,4,0,0
COc1ccc(OC)c(NC(=O)N(C)CCc2c(C)nn(C)c2C)c1,·,1,·,·,1
Cc1nc2c3ccccc3n(CCN3CCCCC3)c2s1,40*,4,·,·,-1
CC(=O)Nc1nonc1-c1nnc(SCC(=O)Nc2cc(C)ccc2C)n1-c1ccccc1,·,-18,·,·,0
COc1ccccc1N1CCN(Cc2nc(-c3ccc(F)cc3)oc2C)CC1,80*,-30,-14,-4,2
CCN(C(=O)CSc1nc2ccc(O)cc2c(=O)n1-c1ccc(OC)c(OC)c1)C1CCS(=O)(=O)C1 (stereo not given),43*,9,-70,-1,-1
COc1cc(-c2nc(CN3CCN(c4ncccn4)CC3)c(C)o2)ccc1F,1,-6,-5,?,31*
Nc1nc(NC(=O)/C=C\C(=O)O)nn1-c1ccccc1,36*,3,-6,0,1
SMILES,D2 antag,D2 PAM-1,D2 PAM-2,D2 ag-1,D2 ag-2
Fc1cccc2sc(Nc3nnc(-c4ccccc4)o3)nc12,43*,-7,-22,-6,1
O=C(Nc1nnc(SCc2ccc(F)cc2)s1)c1cnccn1,33*,1,-12,-3,1
C=C(C)[C@@H]1CC[C@]2(C(=O)O)CC[C@]3(C)[C@H](CC[C@@H]4[C@@]5(C)CC[C@H](O)C(C)(C)[C@@H]5CC[C@]43C)[C@@H]12,36*,5,3,1,0
CN=c1scc(-c2ccccc2F)n1/N=C/c1ccc[nH]1,1,-9,-10,-4,0
O=C1CCCc2cc(S(=O)(=O)NCC3CCC(C(=O)Nc4ccccc4F)CC3)ccc2N1 (stereo not given),·,0,·,·,0
CC1CCc2cc(F)ccc2N1C(=O)C12CCC(C)(C(=O)O1)C2(C)C (stereo not given),32*,-5,1,-3,0
O=C(c1ccco1)N1CCN(C(c2ccccn2)c2nnnn2C2CCCC2)CC1 (stereo not given),-13,35*,7,-1,0
COc1ccc(-c2cc(C#N)nc(N3CCN(C)CC3)n2)cc1,55*,-21,-20,-4,-4
CNC(C)C(=O)NC(C(=O)N1CCCC1C(=O)NC1CCCc2ccccc21)C(C)C (stereo not given),-31,-2,-7,1,-1
CCOC(=O)C1CCN(Cc2cccc(Oc3ccccc3)c2)CC1,·,·,-22,?,·
COc1ccc(-c2nnc(SCCC(=O)O)n2C)cc1OC,34*,9,-9,1,0
O=C(Cn1ncc2c3ccccc3n(Cc3cccc(Cl)c3)c2c1=O)N1CCCCCC1,·,4,·,·,0
CCc1nc(C)cn1S(=O)(=O)c1ccc(Cl)c(Cl)c1OC,·,11,·,·,-1
S=C(NCCc1ccccc1)N1CCn2cccc2C1c1cccnc1 (stereo not given),37*,-17,-19,-3,0
CC1(NC(=O)C2CCCCC2)CCS(=O)(=O)C1 (stereo not given),42*,-3,0,-18,2
CCCn1c(SCC(=O)NNC(=O)c2ccccc2)nnc1-c1cccnc1,32*,4,-16,-3,-2
Cc1ccc(N2CC(C(=O)N3CCC(c4nc5ccccc5[nH]4)CC3)CC2=O)cc1C (stereo not given),34*,-11,-7,1,0
Cn1c2ccc(F)cc2c2nnc(SCCN3CCOCC3)nc21,35*,3,-13,-3,0
Cc1cccc(C)c1OCc1n[nH]c(=S)n1N,43*,-5,-21,14,2
Cc1nn(-c2ccc(N3CCCCC3)nn2)c(C)c1CCC(=O)NCc1ccc(Cl)cc1,·,-2,·,·,0
COc1ccc(Nc2ncnc3c2cnn3-c2ccc(C)cc2)cc1Cl,·,1,·,·,-1
CCN(CC)c1ccc(/C=C2\C(=O)c3ccc(C(=O)O)cc3C2=O)cc1,54*,-1,-4,-4,110*
CC(=O)c1c(C)[nH]c(C(=O)N(C)CC(=O)Nc2ccc(Cl)c(C(F)(F)F)c2)c1C,39*,-19,-21,-2,0
COc1ccccc1C(=O)Nc1ccnn1C1CCN(Cc2cn(C)c3ccccc23)CC1,62*,-23,-10,3,0
O=C1NCN(c2ccccc2)C12CCN(CCCC(c1ccc(F)cc1)c1ccc(F)cc1)CC2,69*,-26,-33,-7,4
COc1ccc(Cl)cc1NC(=O)CCN1C(=O)c2ccccc2Sc2ncccc21,·,-7,·,·,0
